The supplement of paper PMC4962491
± gives the standard deviation of the averaged measurements.

System: FaDu
Assay: mitochondrial oxygen consumption rate normalised to cell number, Z score vs plate DMSO wells; higher = higher oxygen consumption (negative = OCR reduction)
Conditions: treatment time 24 h, assay medium: 5 mM glucose, 5 mM pyruvate, 4 mM glutamine
Experimental: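 Secondary screen: FaDu cells were incubated 24 h with the top 130 primary hits at 0.08, 0.4, 2 or 10 uM. Mitochondrial-specific OCR (basal minus antimycin A) was measured on a Seahorse XF96 in medium with 5 mM glucose, 5 mM pyruvate and 4 mM glutamine and normalised to Hoechst cell number. OCR score = (OCR - mean of plate DMSO wells) / SD of plate DMSO wells. Three repeats.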
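Also: compound exposure in DMEM (4 mM L-glutamine, 5 mM glucose), antimycin A injected at 2 µM after the basal reading and its residual OCR subtracted from basal.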

Row | SMILES | mitochondrial oxygen consumption rate normalised (0.08 µM) | mitochondrial oxygen consumption rate normalised (0.4 µM) | mitochondrial oxygen consumption rate normalised (2 µM) | mitochondrial oxygen consumption rate normalised (10 µM)
1 | C=CCOC(Cn1ccnc1)c1ccc(Cl)cc1Cl (stereo not given) | -0.655 ± 2.4 | 0.416 ± 2.9 | -0.3 ± 1.2 | -0.245 ± 0.57
2 | CN(C)C(=O)C(CCN1CCC(O)(c2ccc(Cl)cc2)CC1)(c1ccccc1)c1ccccc1 | 0.831 ± 1.1 | 0.616 ± 1.4 | 0.593 ± 1.7 | -0.932 ± 1.7
3 | CCCCCCc1ccc(O)cc1O.Nc1c2ccccc2nc2ccccc12 | -0.393 ± 1.3 | -0.59 ± 2.2 | -2.14 ± 1.1 | -6.38 ± 0.68
4 | COc1c2occc2cc2ccc(=O)oc12 | -0.411 ± 1.2 | 0.146 ± 0.75 | -0.807 ± 2.3 | -1.8 ± 2.2
5 | CCN(CC)CCCC(C)Nc1ccnc2cc(Cl)ccc12 (stereo not given) | 0.223 ± 1.1 | 1.56 ± 0.35 | -0.792 ± 0.8 | 0.482 ± 1.1
6 | CCC(C)n1ncn(-c2ccc(N3CCN(c4ccc(OCC5COC(Cn6cncn6)(c6ccc(Cl)cc6Cl)O5)cc4)CC3)cc2)c1=O (stereo not given) | 0.265 ± 1.4 | 1.4 ± 0.68 | -0.554 ± 1.1 | -4.35 ± 1.6
7 | O=c1cc[nH]c(=S)[nH]1 | -0.646 ± 1.9 | 1.11 ± 0.98 | -0.279 ± 2.5 | 0.14 ± 2.1
8 | Cc1cc(N)c2ccccc2[n+]1CCCCCCCCCC[n+]1c(C)cc(N)c2ccccc21 | 0.324 ± 0.65 | 0.622 ± 0.8 | -4.67 ± 2.1 | -7.52 ± 1.4
9 | CCCCCCCCNC(C)C(O)c1ccc(SC(C)C)cc1 (stereo not given) | 0.0353 ± 1.1 | -0.376 ± 0.59 | 0.293 ± 1.8 | -7.88 ± 0.64
10 | N[C@@H](Cc1ccc(O)c(O)c1)C(=O)O | 0.0621 ± 1.8 | 0.345 ± 0.69 | 1.31 ± 0.9 | 0.522 ± 2
